This is an account of results in PubChem BioAssay (NCI).

Compounds without any hit were thinned out: in the full panel of roughly 83,000, 20% have a hit.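 A percent growth of 40 corresponds to 60% growth inhibition; 0 means no net growth; -100 means all cells died. Active threshold: below 10.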 A number with no mark means an inactive call. Active and inactive are the calls of the source.

Among the test systems are SK-MEL-2 melanoma; SN12C renal; UO-31 renal; TK-10 renal; ACHN renal; CAKI-1 renal; A498 renal; CCRF-CEM leukemia; MOLT-4 leukemia.
Holding throughout (assay): NCI-60 one-dose screen, 48 h (100 = growth as untreated, 0 = no growth, -100 = all killed)
Common to all, as to conditions: 10 µM

As to `CCc1ccc(-c2nnc(COc3ccc(-c4nc5ccccc5[nH]4)cc3OC)o2)cc1`, the growth is 96.7% in the test on SK-MEL-2 melanoma; 21.7% in the test on SN12C renal; 56.8% in the test on UO-31 renal; 16.7% in the test on TK-10 renal; -13.9% (active) with ACHN renal; 60.1% with CAKI-1 renal. Besides, the growth in the test with A498 renal was 88.8%; in the test with CCRF-CEM leukemia, 61.8%; with MOLT-4 leukemia it was 71.8%.

As to `Cc1ccc(-n2nnc3c(sc4ccccc43)c2=O)cc1`, the growth is 83% in the test on SK-MEL-2 melanoma; 76.7% with SN12C renal; 9.98% (active) in the test with UO-31 renal; 56.7% with TK-10 renal; 15.2% in the test with ACHN renal; 48.7% with CAKI-1 renal. In addition, the growth in the test on A498 renal is 102%; with CCRF-CEM leukemia, 76.3%; with MOLT-4 leukemia it was 90.6%.

For `O=S(=O)(O)C1(O)CCCCC1`, the growth is 90.1% with SK-MEL-2 melanoma; 99.3% with SN12C renal; 58.9% in the test with UO-31 renal; 169% in the test with TK-10 renal; 72.9% with ACHN renal; 76% in the test on CAKI-1 renal. Besides, the growth in the test on A498 renal is 112%; in the test on CCRF-CEM leukemia, 92.8%; with MOLT-4 leukemia, 87.9%.

On to `Cc1ncc([N+](=O)[O-])n1CCOc1ccc(C(=O)/C=C/c2ccc(C(F)(F)F)cc2)cc1`, for which the growth in the test on SK-MEL-2 melanoma was 81%; in the test with SN12C renal, 77.9%; with UO-31 renal, 40.6%; in the test on TK-10 renal it was 72.4%; with ACHN renal, 80.7%; in the test on CAKI-1 renal it was 81.3%. Further, the growth was 74.5% in the test with A498 renal, 27.5% with CCRF-CEM leukemia and 28.3% in the test with MOLT-4 leukemia.

Consider `COc1ccc(-c2csc(NC(=O)CO[N+](=O)[O-])n2)cc1`, for which the growth in the test with SK-MEL-2 melanoma is 81.6%; in the test on SN12C renal, 102%; with UO-31 renal, 83.1%; with TK-10 renal it was 106%; with ACHN renal, 101%; with CAKI-1 renal it was 95.2%. The growth with A498 renal was 126%; with CCRF-CEM leukemia, 97.9%; with MOLT-4 leukemia, 93.1%.

Turning to `COc1ccc(-c2[nH]ncc2/C=C/c2cc(C(F)(F)F)[nH]c(=O)n2)cc1`, the growth in the test with SK-MEL-2 melanoma is 82.9%; in the test on SN12C renal it was 96.2%; in the test with UO-31 renal it was 87.1%; in the test with TK-10 renal, 94.8%; in the test with ACHN renal, 92.6%; in the test with CAKI-1 renal it was 102%. The growth with A498 renal is 89.3%; with CCRF-CEM leukemia, 73%; in the test on MOLT-4 leukemia, 86%.

On to `CC(C)C[C@H](NC(=O)Cn1ccc(Nc2ccccc2)cc1=O)B(O)O`, for which the growth is -2.39% (active) in the test with SK-MEL-2 melanoma; 47.9% in the test on SN12C renal; 53.9% in the test on UO-31 renal; 13.5% in the test with TK-10 renal; 10.1% in the test on ACHN renal; 45.3% in the test on CAKI-1 renal. Also, the results for the growth with A498 renal, in the test on CCRF-CEM leukemia and in the test on MOLT-4 leukemia were -1.76% (active), 3.67% (active) and 1.94% (active), respectively.

As to `COc1cc(N=C2C(=O)N(Cc3ccccc3)c3ccccc32)cc(OC)c1OC`, the growth in the test on SK-MEL-2 melanoma was 98.3%; with SN12C renal it was 99.6%; in the test with UO-31 renal it was 77.3%; in the test on TK-10 renal, 112%; in the test with ACHN renal it was 97.4%; in the test on CAKI-1 renal, 83.8%. The growth was 108% with A498 renal, 29.5% with CCRF-CEM leukemia and 96.9% with MOLT-4 leukemia.

Regarding `C[C@@H]1N=C(c2ccc(Br)cc2)Nc2nc3ccccn3c2C1=O`, the growth with SK-MEL-2 melanoma is 47.4%; with SN12C renal, 91.8%; in the test on UO-31 renal, 62%; with TK-10 renal, 110%; in the test on ACHN renal, 69.2%; with CAKI-1 renal it was 44.1%. Besides, the results for the growth in the test on A498 renal, in the test on CCRF-CEM leukemia and with MOLT-4 leukemia were 69.9%, 79.4% and 57.5%, respectively.

Take `COc1ccc(-c2cn[nH]c2-c2cc(OC)c(OC)c(OC)c2)cc1`: the growth with SK-MEL-2 melanoma was 29.2%; in the test with SN12C renal, 26.3%; with UO-31 renal it was 33%; with TK-10 renal, 58%; with ACHN renal, 20.7%; in the test with CAKI-1 renal, 17.4%. Also, the figures for the growth with A498 renal, in the test with CCRF-CEM leukemia and in the test on MOLT-4 leukemia were -12.1% (active), 6.38% (active) and 4.95% (active), respectively.

As to `COc1ccc(/C(CS(=O)(=O)c2ccccc2)=N\O)cc1`, the growth with SK-MEL-2 melanoma was 113%; in the test with SN12C renal it was 96.9%; with UO-31 renal, 104%; in the test with TK-10 renal, 92.5%; in the test on ACHN renal, 109%; with CAKI-1 renal it was 101%. Moreover, the growth with A498 renal was 102%; with CCRF-CEM leukemia, 96.3%; in the test with MOLT-4 leukemia, 98.4%.

On to `O=C(Nc1cccc([N+](=O)[O-])c1)NN1CCCCCC1`, for which the growth was 105% in the test on SK-MEL-2 melanoma; 96.5% with SN12C renal; 92.5% in the test on UO-31 renal; 105% in the test with TK-10 renal; 94.6% in the test with ACHN renal; 96.2% with CAKI-1 renal. The figures for the growth in the test on A498 renal, in the test with CCRF-CEM leukemia and with MOLT-4 leukemia were 77.3%, 86.1% and 106%, respectively.

Turning to `COc1ccc(Nc2nc(NCc3ccccc3)c3ccccc3n2)cc1`, the growth in the test with SK-MEL-2 melanoma was 63.4%; with SN12C renal, 69.5%; in the test on UO-31 renal it was 58.9%; with TK-10 renal, 40.6%; in the test on ACHN renal, 15.6%; with CAKI-1 renal, 35.7%. For the same compound, the growth is 38.9% with A498 renal, 68.4% in the test with CCRF-CEM leukemia and 81.8% with MOLT-4 leukemia.

As for `C[N+]1(CC2CO2)CCCCCC1` (stereo not given), the growth in the test with SK-MEL-2 melanoma was 118%; in the test with SN12C renal, 102%; with UO-31 renal, 93.4%; with TK-10 renal, 114%; in the test on ACHN renal, 101%; in the test on CAKI-1 renal, 100%. Further, the growth with A498 renal is 87.8%; with CCRF-CEM leukemia it was 109%; in the test on MOLT-4 leukemia, 112%.

In the case of `C=CCNC(=S)NN`, the growth in the test with SK-MEL-2 melanoma is 99.1%; with SN12C renal, 81.7%; in the test with UO-31 renal, 61.7%; in the test with TK-10 renal, 96.2%; in the test on ACHN renal, 94.1%; in the test on CAKI-1 renal it was 91.6%. Moreover, the growth in the test on A498 renal was 81%; in the test with CCRF-CEM leukemia it was 63.2%; in the test on MOLT-4 leukemia, 64.6%.
